Three compounds from PubChem BioAssay (EPA / NIEHS) can be followed below.

Experiment [1] concerns the target Bile acid receptor (Homo sapiens) (UniProt Q96RI1). Kind of experiment: ATG_IR1_CIS: Attagene CIS-FACTORIAL HepG2 Assay for human Nuclear Receptor Subfamily 1 Group H Member 4 (NR1H4), IR1 submotif (AID 2282946). The following applies: IR1 reporter transcription, actives raise or lower the signal. In outline:
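Fluorescence of capillary-separated, HpaI-digested RT-PCR reporter products gave IR1-element mRNA induction in HepG2 cells 24 h after dosing. Endogenous transcription factors drove the cis-regulated reporters; activity was fitted bidirectionally against DMSO.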

Experiment [2] is described as follows: ATG_GRE_CIS: Attagene CIS-FACTORIAL HepG2 Assay for human Glucocorticoid Response Elements (GRE) (AID 2282947). To be noted: HepG2 GRE cis-reporter, Attagene multiplex mRNA; actives raise or lower the signal. In outline:
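Read-out: fluorescent reporter-transcript fragments separated by capillary electrophoresis after RT-PCR. Transiently transfected HepG2 cells carrying cis-element-driven reporter units were dosed for 24 h; gain or loss of signal fitted against DMSO control.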

Experiment [3] in a line: ATG_ISRE_CIS: Attagene CIS-FACTORIAL HepG2 Assay for human Interferon Regulatory Factor 1 (IRF1) binding to an Interferon-Stimulated Response Element (ISRE) (AID 2282948). To be noted: HepG2 ISRE cis-reporter (Attagene), mRNA transcription readout; actives raise or lower the signal. A digest of the protocol:
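Endogenous transcription factor activity read as reporter transcript abundance via RT-PCR and capillary electrophoresis. HepG2 cells transiently transfected, 24 h chemical exposure. Gain or loss fitted against DMSO baseline.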

The nature of experiment [4]: ATG_M_32_CIS: Attagene CIS-FACTORIAL HepG2 Assay for M32 Transcription Factor (Internal Marker) (AID 2282949).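 Note: background control marker of the multiplexed CIS panel rather than a real target.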 The following applies: HepG2 Attagene cis-factorial M32 reporter, mRNA; actives raise or lower the signal. A digest of the protocol:
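Using DMSO as baseline, bidirectional curve fits were applied to reporter mRNA signals. These came from transiently transfected HepG2 cells exposed for 24 h, with RNA analysed by RT-PCR, FAM primer extension, HpaI digestion and CE.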

The nature of experiment [5]: ATG_M_06_CIS: Attagene CIS-FACTORIAL HepG2 Assay for M06 Transcription Factor (Internal Marker) (AID 2282950). The following applies: HepG2 Attagene CIS-FACTORIAL M06 internal marker reporter; actives raise or lower the signal. In outline: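 One of many multiplexed endpoints: HepG2 reporter mRNA after 24 h dosing, detected by RT-PCR and capillary electrophoresis fluorescence; gain or loss of signal analysed against DMSO.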

In experiment [6] the target is Hypoxia-inducible factor 1-alpha (Homo sapiens) (UniProt Q16665). Kind of experiment: ATG_HIF1a_CIS: Attagene CIS-FACTORIAL HepG2 Assay for human Hypoxia Inducible Factor 1 (HIF1A) (AID 2282951). The following applies: HepG2 Attagene cis-factorial HIF1a reporter transcription; actives raise or lower the signal. A digest of the protocol: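 In this multiplexed cell assay, HepG2 cells bearing transfected cis reporters are dosed for 24 h and reporter mRNA is read by RT-PCR plus capillary electrophoresis; signal increases and decreases are both scored against DMSO.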

Experiment [7] concerns the target Hepatocyte nuclear factor 6 (Homo sapiens) (UniProt Q9UBC0). In words: ATG_HNF6_CIS: Attagene CIS-FACTORIAL HepG2 Assay for human Hepatocyte Nuclear Factor 6 (HNF6) (AID 2282952). To be noted: HepG2 Attagene cis-factorial HNF6 reporter transcription; actives raise or lower the signal. A digest of the protocol: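 Activity values derive from bidirectional fitting against DMSO of reporter mRNA levels, measured by capillary electrophoresis of labelled RT-PCR products from HepG2 cells exposed 24 h.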

The target of experiment [8] is Heat shock factor protein 1 (Homo sapiens) (UniProt Q00613). Kind of experiment: ATG_HSE_CIS: Attagene CIS-FACTORIAL HepG2 Assay for human Heat Shock Transcription Factor 1 (HSE) (AID 2282953). The following applies: HepG2 HSE cis-reporter, Attagene RNA transcription; actives raise or lower the signal. A digest of the protocol:
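Using HepG2 with transfected cis-driven reporter constructs, compound effects on endogenous factor activity are scored as reporter mRNA change at 24 h. Detection: RT-PCR, HpaI digestion, capillary electrophoresis; bidirectional fitting to DMSO.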

A short description of experiment [9]: ATG_MRE_CIS: Attagene CIS-FACTORIAL HepG2 Assay for human Metal Responsive Element (MRE) (AID 2282954). The following applies: HepG2 MRE cis-reporter transcription, Attagene multiplex; actives raise or lower the signal. A digest of the protocol:
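RT-PCR/capillary electrophoresis readout of reporter mRNA, 24 h post-dosing, in HepG2 cells transfected with multiplexed cis-regulated reporter constructs. Gain or loss of signal fitted bidirectionally against DMSO baseline.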

Experiment [10] in a line: ATG_PBREM_CIS: Attagene CIS-FACTORIAL HepG2 Assay for human Phenobarbital-responsive Enhancer Module (PBREM) (AID 2282955). To be noted: HepG2 PBREM cis-reporter, Attagene multiplexed transcription; actives raise or lower the signal. In outline:
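After a 24 h incubation with test chemical, transfected HepG2 cells yield total RNA; reporter-specific RT-PCR products are fluorescently labelled, HpaI-digested and resolved by capillary electrophoresis against ROX size standards.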

For experiment [11], the target named is Paired box protein Pax-6 (Homo sapiens) (UniProt P26367). In words: ATG_Pax6_CIS: Attagene CIS-FACTORIAL HepG2 Assay for human Paired Box 6 (PAX6) (AID 2282956). To be noted: HepG2 CIS-FACTORIAL PAX6 reporter transcription, RNA readout; actives raise or lower the signal. A digest of the protocol: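 Read-out is reporter transcript level, measured by RT-PCR with fluorescent primer extension and capillary electrophoresis after 24 h dosing of transfected HepG2 cells. Activity in either direction fitted relative to DMSO control.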

The nature of experiment [12]: ATG_PXRE_CIS: Attagene CIS-FACTORIAL HepG2 Assay for human Pregnane X Receptor Element (PXRE) (AID 2282957). To be noted: HepG2 Attagene CIS-FACTORIAL PXRE reporter, mRNA; actives raise or lower the signal. A digest of the protocol: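 Fluorescent capillary electrophoresis of amplified reporter cDNA gave the signal, collected 24 h after dosing HepG2 cells that held transfected cis-element reporter constructs.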

A short description of experiment [13]: ATG_PPRE_CIS: Attagene CIS-FACTORIAL HepG2 Assay for human Peroxisome Proliferator-activated Response Element (PPRE) (AID 2282958). To be noted: HepG2 PPRE cis-element reporter, Attagene transcription factor profiling; actives raise or lower the signal. In outline:
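Multiplexed reporter transcription units under cis-regulatory promoters were transfected into HepG2 cells to capture endogenous factor activity. A 24 h incubation preceded RNA isolation and fluorescent RT-PCR fragment analysis.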

Experiment [14] is described as follows: ATG_RORE_CIS: Attagene CIS-FACTORIAL HepG2 Assay for human RAR-related Orphan Receptor Element (RORE) (AID 2282959). To be noted: HepG2 Attagene cis-factorial RORE reporter, mRNA; actives raise or lower the signal. A digest of the protocol: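 Fluorescence intensity of reporter-specific cDNA fragments, separated by capillary electrophoresis, gives the signal. Source: HepG2 liver cells transiently transfected with cis-element reporters and exposed 24 h; DMSO-normalized bidirectional fit.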

A short description of experiment [15]: ATG_Sox_CIS: Attagene CIS-FACTORIAL HepG2 Assay for human SRY-box transcription factor (SOX) (AID 2282960). To be noted: HepG2 Attagene cis-factorial SOX reporter, mRNA; actives raise or lower the signal. In outline: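 After 24 h of chemical treatment, transfected HepG2 reporter cells are lysed for total RNA. Transcript levels come from RT-PCR with labelled primer extension and capillary electrophoresis, analysed bidirectionally versus DMSO.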

Experiment [16] deals with Transcription factor Sp1 (Homo sapiens) (UniProt P08047). In words: ATG_Sp1_CIS: Attagene CIS-FACTORIAL HepG2 Assay for human Specificity Protein 1 (Sp1) (AID 2282961). The following applies: HepG2 Sp1 cis-reporter transcription, actives raise or lower the signal. A digest of the protocol: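 Sp1-driven reporter mRNA, read as capillary electrophoresis fluorescence after RT-PCR, in transiently transfected HepG2 cells dosed for 24 h; signal change in either direction relative to DMSO.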

Experiment [17] is described as follows: ATG_SREBP_CIS: Attagene CIS-FACTORIAL HepG2 Assay for human Sterol Regulatory Element Binding (SREBP) (AID 2282962). The following applies: HepG2 Attagene cis-factorial SREBP reporter, mRNA; actives raise or lower the signal. In outline: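 Endogenous SREBP activity read as cis-element-driven reporter transcript in transiently transfected HepG2, 24 h post-dosing; quantified via RT-PCR plus capillary electrophoresis of fluorescent fragments. Gain or loss of signal fitted relative to DMSO baseline.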

The target of experiment [18] is Signal transducer and activator of transcription 3 (Homo sapiens) (UniProt P40763). In words: ATG_STAT3_CIS: Attagene CIS-FACTORIAL HepG2 Assay for human Signal Transducer and Activator of Transcription 3 (STAT3) (AID 2282963). To be noted: HepG2, Attagene cis-factorial STAT3 reporter transcription; actives raise or lower the signal. A digest of the protocol:
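Readout: fluorescent reporter mRNA fragments resolved by capillary electrophoresis. Setup: HepG2 transfected with MRTUs reporting endogenous transcription-factor activity, dosed 24 h. Gain or loss of signal fitted bidirectionally against DMSO control.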

The nature of experiment [19]: ATG_TCF_b_cat_CIS: Attagene CIS-FACTORIAL HepG2 Assay for human T-Cell-Factor with beta-catenin (TCF/b-cat) (AID 2282965). The following applies: HepG2 TCF/beta-catenin cis-reporter transcription, actives raise or lower the signal. A digest of the protocol: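 Cells of the HepG2 line carry transiently transfected reporter units whose promoters respond to endogenous factors. Twenty-four hours post-dosing, reporter mRNA induction is measured by fluorescent RT-PCR and capillary electrophoresis, with DMSO as baseline.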

Experiment [20] in a line: ATG_TA_CIS: Attagene CIS-FACTORIAL HepG2 Assay for human TA Basal Promoter (AID 2282964). The following applies: HepG2 Attagene CIS-factorial TA basal promoter reporter; actives raise or lower the signal. A digest of the protocol: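 Transient MRTU transfection of HepG2 preceded 24 h compound exposure. Reporter mRNA levels were then read by RT-PCR with capillary electrophoresis, and this background-control endpoint was fitted bidirectionally to DMSO.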

Structures are written as SMILES. Activity calls are given as the source filed them. Rule for the calls: active = hit-call score of the fitted dose curve at least 0.9, where 1 is the maximum; inactive = score below 0.9.

Signal transducer and activator of transcription 3 (Homo sapiens), sequence (P40763 whole entry, looked up, the tested form may be a part): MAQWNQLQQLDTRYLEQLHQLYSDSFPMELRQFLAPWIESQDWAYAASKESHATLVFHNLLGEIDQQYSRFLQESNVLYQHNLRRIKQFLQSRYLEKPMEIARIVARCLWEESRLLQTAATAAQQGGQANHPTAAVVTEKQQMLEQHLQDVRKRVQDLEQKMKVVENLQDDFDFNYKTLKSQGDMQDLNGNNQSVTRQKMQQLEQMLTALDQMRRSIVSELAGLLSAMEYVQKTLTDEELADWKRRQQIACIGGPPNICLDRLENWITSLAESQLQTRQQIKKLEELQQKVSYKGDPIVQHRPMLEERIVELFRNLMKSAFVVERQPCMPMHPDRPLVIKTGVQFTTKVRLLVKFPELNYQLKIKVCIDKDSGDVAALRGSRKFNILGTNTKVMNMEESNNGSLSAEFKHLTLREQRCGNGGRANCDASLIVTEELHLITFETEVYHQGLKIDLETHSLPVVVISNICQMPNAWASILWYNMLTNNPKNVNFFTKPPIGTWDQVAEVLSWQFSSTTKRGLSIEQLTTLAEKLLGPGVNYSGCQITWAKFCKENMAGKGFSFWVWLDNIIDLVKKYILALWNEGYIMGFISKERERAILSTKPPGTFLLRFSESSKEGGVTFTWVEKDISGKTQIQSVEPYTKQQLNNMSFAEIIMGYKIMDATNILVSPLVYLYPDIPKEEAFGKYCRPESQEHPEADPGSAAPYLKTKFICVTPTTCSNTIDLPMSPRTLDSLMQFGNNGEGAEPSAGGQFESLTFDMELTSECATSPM
Hypoxia-inducible factor 1-alpha (Homo sapiens), sequence (Q16665 whole entry, looked up): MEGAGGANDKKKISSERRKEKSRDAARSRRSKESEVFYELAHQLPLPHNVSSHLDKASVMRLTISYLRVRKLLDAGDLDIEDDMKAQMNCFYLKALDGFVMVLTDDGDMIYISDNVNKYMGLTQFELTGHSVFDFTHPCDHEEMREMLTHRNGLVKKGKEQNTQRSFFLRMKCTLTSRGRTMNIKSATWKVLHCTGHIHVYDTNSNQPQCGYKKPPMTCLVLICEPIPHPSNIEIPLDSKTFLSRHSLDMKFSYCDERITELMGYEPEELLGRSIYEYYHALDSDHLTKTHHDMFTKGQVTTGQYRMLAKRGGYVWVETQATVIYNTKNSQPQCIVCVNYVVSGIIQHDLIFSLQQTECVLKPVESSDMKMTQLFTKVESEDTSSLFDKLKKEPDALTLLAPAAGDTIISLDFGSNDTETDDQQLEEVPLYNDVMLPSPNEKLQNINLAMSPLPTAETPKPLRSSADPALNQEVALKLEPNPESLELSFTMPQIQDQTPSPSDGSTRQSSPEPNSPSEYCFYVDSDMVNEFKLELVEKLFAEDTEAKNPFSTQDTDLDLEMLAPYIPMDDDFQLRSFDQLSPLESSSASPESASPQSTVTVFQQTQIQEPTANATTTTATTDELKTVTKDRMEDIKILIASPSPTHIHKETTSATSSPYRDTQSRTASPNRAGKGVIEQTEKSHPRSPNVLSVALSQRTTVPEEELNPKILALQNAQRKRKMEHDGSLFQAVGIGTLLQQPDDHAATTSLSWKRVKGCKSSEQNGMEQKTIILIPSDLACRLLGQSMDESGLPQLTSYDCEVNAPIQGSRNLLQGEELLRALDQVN
Heat shock factor protein 1 (Homo sapiens), sequence (Q00613 whole entry, looked up): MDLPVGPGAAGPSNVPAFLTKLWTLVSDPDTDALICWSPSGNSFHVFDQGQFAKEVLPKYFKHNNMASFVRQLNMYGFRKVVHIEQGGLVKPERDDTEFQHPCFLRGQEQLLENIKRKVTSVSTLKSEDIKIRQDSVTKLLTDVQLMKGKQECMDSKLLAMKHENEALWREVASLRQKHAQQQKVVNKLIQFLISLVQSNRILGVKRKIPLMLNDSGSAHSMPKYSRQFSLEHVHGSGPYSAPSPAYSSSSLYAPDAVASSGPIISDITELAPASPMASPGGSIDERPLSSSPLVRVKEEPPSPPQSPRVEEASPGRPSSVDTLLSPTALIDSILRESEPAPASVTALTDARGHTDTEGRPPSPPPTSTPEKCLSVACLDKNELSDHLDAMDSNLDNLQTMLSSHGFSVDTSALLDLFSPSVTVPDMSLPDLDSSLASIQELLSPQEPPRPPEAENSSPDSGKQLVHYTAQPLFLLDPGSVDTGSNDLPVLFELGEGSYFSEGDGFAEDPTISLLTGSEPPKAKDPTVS
Hepatocyte nuclear factor 6 (Homo sapiens), sequence (Q9UBC0 whole entry, looked up): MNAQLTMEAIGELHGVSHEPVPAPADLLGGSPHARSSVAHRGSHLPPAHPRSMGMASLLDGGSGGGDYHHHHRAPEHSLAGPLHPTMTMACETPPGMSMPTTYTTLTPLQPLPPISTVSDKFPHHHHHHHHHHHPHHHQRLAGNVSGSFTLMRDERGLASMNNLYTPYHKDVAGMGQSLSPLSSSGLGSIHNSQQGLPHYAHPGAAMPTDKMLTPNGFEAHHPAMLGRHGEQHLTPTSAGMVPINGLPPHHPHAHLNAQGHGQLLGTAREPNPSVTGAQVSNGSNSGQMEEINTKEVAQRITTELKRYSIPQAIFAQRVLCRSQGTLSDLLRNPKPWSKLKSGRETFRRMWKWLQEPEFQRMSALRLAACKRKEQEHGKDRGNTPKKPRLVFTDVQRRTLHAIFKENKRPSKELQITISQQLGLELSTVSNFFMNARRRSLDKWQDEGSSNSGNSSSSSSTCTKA
Paired box protein Pax-6 (Homo sapiens), sequence (P26367 whole entry, looked up): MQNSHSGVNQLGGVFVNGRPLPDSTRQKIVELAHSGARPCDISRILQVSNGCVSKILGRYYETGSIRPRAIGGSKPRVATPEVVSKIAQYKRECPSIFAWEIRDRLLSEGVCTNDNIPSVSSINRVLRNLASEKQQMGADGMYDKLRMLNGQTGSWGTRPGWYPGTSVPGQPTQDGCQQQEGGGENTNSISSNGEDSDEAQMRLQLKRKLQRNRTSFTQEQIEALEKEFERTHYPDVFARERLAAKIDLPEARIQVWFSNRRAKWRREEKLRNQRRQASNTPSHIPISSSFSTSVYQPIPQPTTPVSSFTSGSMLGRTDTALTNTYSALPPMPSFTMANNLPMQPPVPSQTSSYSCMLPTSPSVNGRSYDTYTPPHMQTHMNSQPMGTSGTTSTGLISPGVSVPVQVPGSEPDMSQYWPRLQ
Transcription factor Sp1 (Homo sapiens), sequence (P08047 whole entry, looked up): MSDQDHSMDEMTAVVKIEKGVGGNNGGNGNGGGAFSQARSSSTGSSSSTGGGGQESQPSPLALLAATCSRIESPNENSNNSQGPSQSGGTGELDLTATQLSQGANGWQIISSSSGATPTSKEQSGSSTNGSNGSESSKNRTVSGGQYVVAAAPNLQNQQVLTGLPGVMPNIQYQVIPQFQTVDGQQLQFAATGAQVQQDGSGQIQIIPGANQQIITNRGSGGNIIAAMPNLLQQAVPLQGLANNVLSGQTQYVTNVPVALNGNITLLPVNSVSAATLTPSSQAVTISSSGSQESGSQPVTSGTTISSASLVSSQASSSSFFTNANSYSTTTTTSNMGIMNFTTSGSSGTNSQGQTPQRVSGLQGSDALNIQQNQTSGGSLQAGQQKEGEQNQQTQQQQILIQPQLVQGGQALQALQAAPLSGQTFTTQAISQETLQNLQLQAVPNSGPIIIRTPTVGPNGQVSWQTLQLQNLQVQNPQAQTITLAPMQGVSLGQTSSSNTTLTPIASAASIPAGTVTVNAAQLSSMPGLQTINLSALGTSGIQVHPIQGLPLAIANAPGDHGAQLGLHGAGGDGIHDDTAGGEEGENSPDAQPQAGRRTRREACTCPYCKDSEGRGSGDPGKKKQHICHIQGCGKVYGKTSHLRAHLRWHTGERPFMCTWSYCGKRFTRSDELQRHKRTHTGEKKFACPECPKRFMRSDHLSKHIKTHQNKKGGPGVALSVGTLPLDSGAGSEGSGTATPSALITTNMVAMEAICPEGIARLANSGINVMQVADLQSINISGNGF
Bile acid receptor (Homo sapiens), sequence (Q96RI1 whole entry, looked up): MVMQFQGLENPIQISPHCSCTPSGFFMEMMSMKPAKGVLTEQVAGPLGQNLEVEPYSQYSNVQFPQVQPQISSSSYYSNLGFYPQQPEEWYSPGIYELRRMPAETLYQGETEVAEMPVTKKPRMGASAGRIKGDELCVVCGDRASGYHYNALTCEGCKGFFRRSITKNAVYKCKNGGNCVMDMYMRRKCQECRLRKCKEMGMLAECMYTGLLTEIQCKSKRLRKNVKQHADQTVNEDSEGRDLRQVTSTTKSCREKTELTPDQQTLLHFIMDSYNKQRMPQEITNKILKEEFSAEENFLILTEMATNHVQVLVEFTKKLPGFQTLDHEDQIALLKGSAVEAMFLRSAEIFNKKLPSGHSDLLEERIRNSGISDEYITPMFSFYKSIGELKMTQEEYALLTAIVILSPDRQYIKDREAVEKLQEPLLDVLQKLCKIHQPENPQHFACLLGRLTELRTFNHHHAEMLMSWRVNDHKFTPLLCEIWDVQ

For the compound `CC1(C)COCN1`, the compound was classed as inactive in [1], in experiment [2], in experiment [3], in [4], in [5] and in experiment [6]. Moreover, the call in experiment [7], in experiment [8], in [9], in experiment [10], in experiment [11] and in experiment [12] was inactive. In addition, the compound was classed as inactive in [13], in experiment [14], in experiment [15], in experiment [16], in experiment [17] and in [18]. For the same compound, the compound was classed as inactive in [19].
The term AC50 denotes the concentration giving half of the maximal activity seen. As for `CC(C)(C)C1=CC(=O)C(C(C)(C)C)=CC1=O`, the compound was classed as inactive in experiment [1], in experiment [4], in experiment [5], in experiment [10], in [15] and in experiment [16]. Moreover, the compound was called inactive in [18] and in experiment [20]. The AC50 is 50 µM (active) in [2]; 71.2 µM (active) in experiment [3]; 33.3 µM (active) in experiment [6]; 78.1 µM (active) in [7]; 97.3 µM (active) in experiment [8]; 50 µM (active) in experiment [9]. In addition, the AC50 in experiment [11] was 61.5 µM (active); in experiment [12], 1.29 µM (active); in experiment [13] it was 13.4 µM (active); in [17], 25.7 µM (active); in experiment [19], 50 µM (active).
For the compound `CCN(CC)C(=O)N(CC)CC`, the compound was classed as inactive in [1], in [2], in experiment [3], in experiment [4], in experiment [5] and in experiment [6]. Moreover, the result in experiment [7], in experiment [8], in experiment [9], in experiment [10], in experiment [11] and in [13] was inactive. Moreover, the compound was called inactive in experiment [14], in experiment [15], in experiment [16], in experiment [17], in experiment [18] and in experiment [20]. Besides, the compound was classed as inactive in experiment [19]. In addition, in experiment [12], the AC50 was 52 µM (active).
